Pf apPOL inh: Pf-apPOL DNA polymerase inhibition | AID 1794808 | actives 0.25% (n = 210,000) | Recombinant Pf-apPOL, molecular beacon fluorescence, 1.5 h | inhibition, % at 10 µM
mHTT CaM bind: mHTT-calmodulin interaction abrogation. P42858. AlphaScreen His-mHTT/GST-CaM binding, luminescence. inhibition, % at 15 µM. actives 3.6% (n = 190,000)
Target sequence (P42858 whole entry, looked up, change not shown): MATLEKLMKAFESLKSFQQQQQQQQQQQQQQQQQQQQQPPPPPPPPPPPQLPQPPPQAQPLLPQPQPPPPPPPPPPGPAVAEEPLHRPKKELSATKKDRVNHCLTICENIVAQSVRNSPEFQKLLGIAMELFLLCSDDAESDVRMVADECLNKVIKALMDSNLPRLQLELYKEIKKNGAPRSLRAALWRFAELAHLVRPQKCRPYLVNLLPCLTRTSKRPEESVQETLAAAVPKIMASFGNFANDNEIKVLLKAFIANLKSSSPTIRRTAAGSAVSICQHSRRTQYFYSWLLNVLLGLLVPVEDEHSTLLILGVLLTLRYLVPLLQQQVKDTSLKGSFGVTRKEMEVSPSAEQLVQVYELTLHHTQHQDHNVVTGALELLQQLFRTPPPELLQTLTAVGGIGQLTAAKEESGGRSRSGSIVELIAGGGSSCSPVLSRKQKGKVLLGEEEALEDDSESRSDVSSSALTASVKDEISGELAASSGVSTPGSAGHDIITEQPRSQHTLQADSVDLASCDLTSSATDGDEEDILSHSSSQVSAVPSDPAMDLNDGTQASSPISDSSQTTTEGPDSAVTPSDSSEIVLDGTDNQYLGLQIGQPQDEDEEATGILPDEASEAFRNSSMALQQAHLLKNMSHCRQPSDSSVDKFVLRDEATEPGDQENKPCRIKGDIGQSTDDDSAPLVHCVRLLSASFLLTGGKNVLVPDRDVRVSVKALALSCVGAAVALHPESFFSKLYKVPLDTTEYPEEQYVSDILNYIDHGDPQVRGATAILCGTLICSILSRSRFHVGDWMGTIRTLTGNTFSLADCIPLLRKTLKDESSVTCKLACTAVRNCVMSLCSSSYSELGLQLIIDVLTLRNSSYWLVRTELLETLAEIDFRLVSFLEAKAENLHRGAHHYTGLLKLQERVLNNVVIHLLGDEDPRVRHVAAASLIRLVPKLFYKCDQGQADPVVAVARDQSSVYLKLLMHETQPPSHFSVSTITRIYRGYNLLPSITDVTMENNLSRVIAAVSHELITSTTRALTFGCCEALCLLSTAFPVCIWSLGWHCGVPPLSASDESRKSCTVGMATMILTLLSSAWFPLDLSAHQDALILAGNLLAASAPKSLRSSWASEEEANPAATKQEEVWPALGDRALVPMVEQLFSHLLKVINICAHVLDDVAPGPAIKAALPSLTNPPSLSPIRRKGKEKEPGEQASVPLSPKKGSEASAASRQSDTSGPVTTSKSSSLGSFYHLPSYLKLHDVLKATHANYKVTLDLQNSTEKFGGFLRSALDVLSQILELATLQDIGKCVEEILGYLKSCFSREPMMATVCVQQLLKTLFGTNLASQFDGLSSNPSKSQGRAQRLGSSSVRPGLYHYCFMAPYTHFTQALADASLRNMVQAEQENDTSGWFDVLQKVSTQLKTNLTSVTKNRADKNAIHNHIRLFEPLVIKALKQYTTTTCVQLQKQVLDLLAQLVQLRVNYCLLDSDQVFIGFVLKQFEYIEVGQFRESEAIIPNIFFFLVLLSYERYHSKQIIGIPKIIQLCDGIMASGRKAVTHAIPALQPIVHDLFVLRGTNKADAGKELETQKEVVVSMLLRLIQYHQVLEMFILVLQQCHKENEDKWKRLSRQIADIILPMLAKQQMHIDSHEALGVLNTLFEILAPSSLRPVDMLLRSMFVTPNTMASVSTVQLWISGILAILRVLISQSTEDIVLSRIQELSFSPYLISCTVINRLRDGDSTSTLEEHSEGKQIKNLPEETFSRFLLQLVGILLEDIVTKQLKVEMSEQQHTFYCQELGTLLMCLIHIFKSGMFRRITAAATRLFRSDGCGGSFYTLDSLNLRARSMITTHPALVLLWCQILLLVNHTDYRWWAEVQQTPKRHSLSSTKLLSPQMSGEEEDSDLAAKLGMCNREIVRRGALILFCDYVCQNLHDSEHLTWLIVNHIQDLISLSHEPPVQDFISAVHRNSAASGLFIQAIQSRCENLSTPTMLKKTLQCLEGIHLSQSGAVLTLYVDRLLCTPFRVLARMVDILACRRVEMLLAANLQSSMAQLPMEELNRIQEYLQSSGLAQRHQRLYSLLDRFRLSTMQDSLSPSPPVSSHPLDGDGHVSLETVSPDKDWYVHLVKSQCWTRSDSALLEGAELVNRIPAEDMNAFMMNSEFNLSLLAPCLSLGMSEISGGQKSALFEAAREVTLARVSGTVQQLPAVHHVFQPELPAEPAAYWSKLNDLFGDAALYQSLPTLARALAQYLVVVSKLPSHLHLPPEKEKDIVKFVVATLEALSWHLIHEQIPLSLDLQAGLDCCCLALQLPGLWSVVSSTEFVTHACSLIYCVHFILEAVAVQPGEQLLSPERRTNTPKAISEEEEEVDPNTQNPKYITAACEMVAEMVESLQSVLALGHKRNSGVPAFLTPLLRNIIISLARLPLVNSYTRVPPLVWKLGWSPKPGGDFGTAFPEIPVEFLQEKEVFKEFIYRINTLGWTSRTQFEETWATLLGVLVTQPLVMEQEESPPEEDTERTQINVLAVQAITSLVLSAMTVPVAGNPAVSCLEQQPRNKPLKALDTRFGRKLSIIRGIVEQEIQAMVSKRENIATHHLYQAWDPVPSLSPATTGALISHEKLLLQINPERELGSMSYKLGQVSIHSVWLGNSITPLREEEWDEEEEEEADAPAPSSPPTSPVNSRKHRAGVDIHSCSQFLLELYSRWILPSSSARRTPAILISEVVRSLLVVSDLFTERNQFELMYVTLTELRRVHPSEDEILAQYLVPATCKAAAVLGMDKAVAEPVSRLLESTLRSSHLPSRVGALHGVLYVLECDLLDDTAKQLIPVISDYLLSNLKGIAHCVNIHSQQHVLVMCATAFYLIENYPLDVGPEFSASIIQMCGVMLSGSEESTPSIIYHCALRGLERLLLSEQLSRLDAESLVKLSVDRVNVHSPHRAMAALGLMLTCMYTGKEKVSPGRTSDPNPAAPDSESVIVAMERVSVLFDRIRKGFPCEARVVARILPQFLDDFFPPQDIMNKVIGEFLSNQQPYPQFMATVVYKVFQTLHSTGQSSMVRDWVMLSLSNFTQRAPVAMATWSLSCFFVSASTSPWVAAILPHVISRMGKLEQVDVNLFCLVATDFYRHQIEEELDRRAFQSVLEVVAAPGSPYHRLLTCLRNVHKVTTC
Hits are given with their value; – = inactive; · = no result shown. This is a sample that favours compounds with a hit; in the whole collection about 3.6% have one here. No stated cut-off is given here; in the data, active means inhibition above about 50%; inactive means the rest.

SMILES	Pf apPOL inh	mHTT CaM bind
O=C1Nc2ccc(Cl)cc2/C1=C/c1ccccc1F	–	–
COc1cc(Br)c(/C=C2\SC(=N)NC2=O)cc1OC	–	–
COc1ccc(OC)c(C=C2Oc3c(ccc4c3CN(Cc3ccccn3)CO4)C2=O)c1	–	100
O=C1NC2(CCN(Cc3ccc(Cl)cc3)CC2)N=C1c1ccccc1	–	55
Cc1ccsc1C(=O)N1CCCC(c2nc(-c3cnccn3)n[nH]2)C1 (stereo not drawn)	–	–
O=C(Nc1nc(-c2cc(Cl)ccc2Cl)cs1)c1ccc(N2C(=O)CCC2=O)cc1	–	–
O=C(CSc1nnc2c(n1)[nH]c1ccccc12)Nc1ccccc1	–	–
Cc1ccc(C(=O)N2CCCC(c3ccnc(Nc4ccccc4)n3)C2)s1 (stereo not drawn)	–	61
O=C(CSc1cccc2cccnc12)NCc1ccccc1	–	–
Cc1ccc(F)cc1S(=O)(=O)N1CCC2(C1)NCc1ccccc1NC2=NC(C)(C)C (stereo not drawn)	–	70
Cc1cccc(NC(=O)CSc2ccc(Cl)cc2)c1	–	–
CC(C)(C)SCCNC(=O)c1ccccc1SCc1ccccc1	–	–
COc1ccc(CN2COc3ccc4c(c3C2)OC(=Cc2ccco2)C4=O)cc1OC	–	53.1
O=C(NCc1ccccc1Cl)c1cc2n(n1)CCCN(Cc1ccccc1)C2=O	–	–
Cc1ccc(N2CC(C(=O)NCc3cccnc3)CC2=O)cc1Cl (stereo not drawn)	–	–
COCCN=C1Nc2ccccc2NC12CCCN(C(=O)Cc1ccsc1)C2 (stereo not drawn)	–	97.7
Cc1ccc2c(Nc3ccc(C)c(F)c3)c(-c3nc(C)no3)cnc2n1	–	–
c1ccc(-c2ccc(C3CC(c4cccs4)n4ncnc4N3)cc2)cc1 (stereo not drawn)	–	55
Brc1ncnc2nc[nH]c12	·	–
COc1ccc(C2CC(=O)Oc3c(C(CCN4CCOCC4)c4cc(OC)c(OC)c(OC)c4)c(OC)cc(OC)c32)cc1 (stereo not drawn)	–	–
C=CCN1C(=O)/C(=C/c2ccc(O)cc2)SC1=Nc1ccccc1	–	78.0
Cn1c(=O)c2c(-c3ccccc3)n(Cc3ccccc3)cc2n(C)c1=O	–	–
COCCCNC(=O)C1CCCN(c2ncc(-c3ccc(F)cc3)cn2)C1 (stereo not drawn)	–	–
CCCc1ccc(Oc2c(C)oc3c(C)c(O)ccc3c2=O)cc1	–	–
COc1ccc(C2(CNCC(N)=O)CCCC2)cc1OC	–	–
SMILES	Pf apPOL inh	mHTT CaM bind
Cn1nc(-c2nc(-c3ccccc3)no2)c2c1CCN(C(=O)c1ccccc1)C2	–	51.5
CCN1c2ccc(F)cc2C(=O)NC12CCN(C(=O)c1ccc(C)cc1)CC2	–	–
CC(C)CC(=O)N1CCc2cn(C)c3cccc(c23)C1	–	–
O=C1NC(c2ccccc2)=NC1=Cc1ccccc1	–	·
N#Cc1c([N+](=O)[O-])cc([N+](=O)[O-])cc1S(=O)(=O)Cc1ccccc1	–	79
FC(F)(F)c1ccc(CSc2c[nH]c3ccccc23)cc1	–	87.0
COc1ccc(N2C(=O)C(=O)C(=C(O)c3ccccc3)C2c2ccc([N+](=O)[O-])cc2)cc1 (stereo not drawn)	–	–
COc1ccc(N=Cc2ccc(Br)o2)cc1	–	–
CC1=NN(c2ccccc2)C(=O)/C1=C/c1ccc(-c2ccc([N+](=O)[O-])cc2)o1	–	–
O=C(Nc1nnc(CC2CCCC2)s1)c1cnccn1	–	–
O=C(Nc1ccc2c(c1)CCCN2C(=O)C1CC1)c1cc(Br)ccc1Cl	–	–
CC1=C(C#N)C(=O)N(CCCO)C(=O)/C1=C\c1ccc(-c2cc(C)c(C)cc2[N+](=O)[O-])o1	–	79
Cn1cc2c3c(cccc31)CN(C(=O)c1ccccc1F)CC2	–	–
Cc1cc(O)c(N=Cc2cc3c(cc2[N+](=O)[O-])OCO3)cc1C	–	70
NC(=O)c1ccc(-c2nnc(Nc3ccc(C(=O)Nc4ccccc4)cc3)c3ccccc23)cc1	–	87
CC1CCCCN1S(=O)(=O)c1ccc(C(=O)Nc2nc3c(s2)Cc2ccccc2-3)cc1 (stereo not drawn)	–	–
COCCc1nc(C2CCCN(C(=O)c3ccc(Cl)s3)C2)n[nH]1 (stereo not drawn)	–	–
COc1ccc(C)cc1NC(=O)CCC1CCCN(c2cc(NC3CC3)ncn2)C1 (stereo not drawn)	–	–
COc1ccc(C=C2SC(=S)N(C(C(=O)O)C(C)C)C2=O)cc1 (stereo not drawn)	–	–
COc1ccc(-c2nc3n(n2)C(=O)CC(c2ccc(OC)cc2)S3)cc1 (stereo not drawn)	–	–
Cc1nc2sccn2c(=O)c1NC(=O)C1CC1	–	–
COc1cc2c(cc1OC)CN(Cc1ccc(Cl)cc1)CC2	–	–
C=CCNC(=O)c1cnn2c(C(F)(F)F)cc(-c3ccccc3)nc12	–	51
CC(C)n1cc(/C=C2\C(=O)NC(=O)N(c3ccc(F)cc3)C2=O)c2ccccc21	–	–
COc1ccc(Cl)cc1C1=N/C(=C/c2ccc(Cl)cc2)C(=O)O1	–	–
SMILES	Pf apPOL inh	mHTT CaM bind
Cn1c(NC(=O)c2ccc(F)cc2)nc2ccccc21	–	–
CCN(CC)c1ccc(N=Cc2c[nH]c3ccccc23)cc1	–	83
COc1ccc(Cl)cc1NS(=O)(=O)c1ccc2c(c1)CC(C)N2C(C)=O (stereo not drawn)	–	–
Cn1c(C(=O)N2CCN(c3ccccc3)CC2)cc2c1CCN(Cc1cccc(F)c1)C2	–	65.6
CCn1cc2c3c(cccc31)CN(C(=O)CCc1ccc(OC)cc1)CC2	–	58.5
Cc1nc(Oc2ccc3ccc(=O)oc3c2)c2c3c(sc2n1)CCC3	–	–
COc1ccc(N=C2C(=O)Nc3ccc(Cl)cc32)cc1	–	–
Cc1ccc(C)c(OCC(=O)N2CCN(c3ccccn3)CC2)c1	–	–
COc1ccc(NC2(c3ccc(Cl)cc3)C(=O)c3ccccc3C2=O)cc1	–	100
O=[N+]([O-])c1cccc(Nc2nc(-c3ccncc3)cs2)c1	–	–
COc1cccc(-c2nc(C3CCN(S(=O)(=O)c4ccc(F)cc4F)CC3)no2)c1	–	–
Cn1cc(S(=O)(=O)Nc2ccc(F)cc2Cl)c2cccnc21	93	69
COc1cc(C(=O)Nc2sc3c(c2C(=O)O)CCC(C)C3)cc(OC)c1OC (stereo not drawn)	–	–
COc1ccc(Nc2nc(-c3ccccn3)cs2)cc1	–	99
Cc1cc(OCC(=O)NN)ccc1Cl	–	–
CC1CCN(Cc2nc(C(=O)NC3CCCCC3)co2)CC1	–	–
COc1ccc(C)cc1S(=O)(=O)n1nnc2cc(Cl)ccc21	–	100
N#CC1=C(S)NC(O)(c2ccccc2)C([n+]2ccccc2)C1c1ccccc1Br (stereo not drawn)	–	77.0
COC1CCN(C(=O)c2ccc(C#N)cc2)CC1	–	–
Cc1nc2scc(C)n2c(=O)c1NC(=O)c1ccccc1C(F)(F)F	–	–
Cc1cccc(NC(=O)Cc2nc(-c3ccccn3)n[nH]2)c1C	–	99
Cc1ccccc1CNC(=O)C1(C)CCCN(C(=O)Nc2ccc(Br)cc2)C1 (stereo not drawn)	–	–
COc1ccccc1/C=C1/C(=O)N(c2cccc(Cl)c2)N=C1C	–	–

High-throughput results: PubChem, University of Kansas High Throughput Screening Laboratory
